High-throughput results (PubChem)
HIF-2a inh: blocks HIF-2a reporter activity. inhibition, % at 18.8 µM. 786-0 RCC cells HIF-2a reporter, luciferase luminescence, overnight. 360,000 compounds, 0.72% hits;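 active = inhibition of the luminescence signal of 40% or more relative to plate controls, in a single-dose primary screen at 18.75 µM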
CF NFkB block: inhibitors of cystic fibrosis induced NF-kB | 360,000 compounds, 0.86% hits | KKLEB NF-kB-GFP reporter, PAF-induced, GFP fluorescence overnight | inhibition, % at 5 µM;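 active = at least 50% inhibition at 5 µM, scaled per plate between neutral and stimulator controls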;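 note: PAF is a Pseudomonas aeruginosa culture filtrate used as stimulus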
Shn3 3UTR inh: Schnurri-3 reporter inhibition in Clone20 osteoblasts; Clone20 osteoblast Shn3 3'UTR firefly luciferase, 24 h; inhibition, % at 12.5 µM; 360,000 compounds, 0.52% hits;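 active = mean inhibition of at least 75% with every replicate also reaching 75%; inconclusive = mean inhibition at least 75% but some replicate below; inactive = mean inhibition below 75%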
Peg3 prom inh-1: inhibitors of Peg3 promoter; HeLa PEG-Prom luciferase reporter, luminescence, overnight; 360,000 compounds, 1.7% hits; inhibition, % at 20 µM; AID 588405;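 active = inhibition of at least 50% at 20 µM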
KKLEB tox: CF airway cell cytotoxicity counter-screen | activity change (cytotoxicity), % at 5 µM | 360,000 compounds, 0.36% hits | KKLEB CF airway cells viability, ATPlite luminescence, overnight; active compounds read low; cells stimulated with P. aeruginosa culture filtrate;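 active = corrected activity change at or below -50% at 5 µM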
Peg3 prom inh-2: Peg3 promoter inhibition confirmation | AID 602417 | shares compounds with Peg3 prom inh-1 | inhibition, % at 20 µM | HeLa PEG-Prom luciferase reporter, luminescence, overnight | 1,300 compounds, 84% hits;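 active = at 20 µM dose, 40% or more inhibition averaged across four replicates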
Hits are given with their value; n = inactive; u = inconclusive; x = not tested or not shown. Sampled rows, rich in hits. Any-hit rate of the full collection: about 2.6%.

SMILES	HIF-2a inh	CF NFkB block	Shn3 3UTR inh	Peg3 prom inh-1	KKLEB tox	others
COc1cc2nc(CN3CC=C(c4ccccc4)CC3)[nH]c(=O)c2cc1OC	n	69	n	102	n	Peg3 prom inh-2=94
COC(=O)C1=C(c2ccccc2OCc2ccccc2)C[C@@H]2CC[C@H]1N2C(=O)NCc1ccc(OC)c(OC)c1	n	n	n	n	n
O=C(Nc1cccc(Cl)c1)N1C[C@H]2C[C@@H](C1)c1cccc(=O)n1C2	n	n	n	n	n
Clc1cccc(N2Cc3ccccc3-n3nncc3C2)c1	n	n	n	n	n
N#CC(C#N)=NNc1ccc(-n2ccc(C(F)(F)F)n2)cc1	n	79	x	n	n
Cc1ccccc1NC(=O)N1Cc2ccccc2-n2nncc2C1	n	n	n	n	n
C[C@]12CC[C@@H](O)CC1=CCC1C2CC[C@@]2(C)C1CC[C@@H]2O (stereo not given in full)	n	n	n	n	n
C=C(C)CSc1nnc([C@@H](N)Cc2c[nH]c3ccccc23)o1	n	n	n	n	n
COc1ccc(CN2Cc3cc(N4CCOCC4)ccc3-n3nncc3C2)cc1	n	n	n	n	n
O=c1[nH]c(=S)[nH]c(O)c1N=Nc1ccc(S(=O)(=O)N2CCc3ccccc32)cc1	n	56	n	n	n
COc1ccc(C2=NCC(=S)Nc3ccc(Cl)cc32)cc1Cl	n	n	n	n	n
CC(=O)OC1CC[C@]2(C#N)[C@H]3CC[C@]4(C)[C@H](C5C=CC(=O)O5)CCC4(O)C3CCC2(O)C1 (stereo not given in full)	n	n	n	76	n	Peg3 prom inh-2=87
COc1cccc(C(c2nnnn2-c2c(C)cccc2C)N2CCC(n3c(=O)[nH]c4ccccc43)CC2)c1OC (stereo not given)	n	n	n	58	n	Peg3 prom inh-2=42
C=CCN1C(=O)/C(=C/c2cccs2)C(=O)NC1=S	43	n	n	51	n
CC12CC[C@H]3[C@@H](CCC4(O)C[C@H](O)CCC34/C=N/NC(=O)c3ccccc3O)C1(O)CCC2C1=CC(=O)OC1 (stereo not given in full)	n	n	n	81	n
O=C(Cc1ccccc1F)N1CCN(CC(=O)N2CCCC2)CC1	n	n	n	n	n
Cc1cccc(Cn2cc(C=O)c3ccccc32)c1	n	n	n	69	n
c1ccc(C2(N3CCCCC3)CCCCC2)cc1	n	n	n	n	n
C=CCN1C(=O)NC(=O)/C(=C\c2ccc(-c3ccccc3[N+](=O)[O-])o2)C1=O	n	n	n	n	n
CC1OC(OC2CC(O)C3(CO)C4C(O)CC5(C)C(C6=CC(=O)OC6)CCC5(O)C4CCC3(O)C2)C(O)C(O)C1O (stereo not given)	84	91	n	110	-51
c1ccc2c(c1)[IH]c1ccccc1-2	52	n	91	96	n
CCOc1ccc(-c2cc(C)[n+](CCc3ccc(OC)c(OC)c3)c(-c3ccc(OCC)cc3)c2)cc1	n	n	n	59	n
CC12C=CC(=O)C=C1CC(O)C1C2CCC2(C)C1CCC2(C)O (stereo not given)	n	n	n	n	n
NC(Cc1ccc(Cl)cc1)c1csc(Nc2ccccn2)n1 (stereo not given)	n	n	n	73	n
COc1cc(C(=O)Nc2ccc(Br)cc2C(=O)c2ccccc2Cl)cc(OC)c1OC	n	n	n	n	-50
SMILES	HIF-2a inh	CF NFkB block	Shn3 3UTR inh	Peg3 prom inh-1	KKLEB tox	others
O=[N+]([O-])c1ccc(C2C3C(c4ccccc4)=NC4(CCCC4)N32)cc1 (stereo not given)	n	n	n	n	n
Cc1cc(O)c2c(c1)C(=O)C13C(=C2O)C(=O)[C@H]2[C@@H](O)[C@@H]1[C@H]1[C@H](O)[C@@H]3C(=O)C3=C(O)c4c(O)cc(C)cc4C(=O)C312 (stereo not given in full)	n	79	n	n	n
COC(=O)C1=C(c2ccc(OCc3ccccc3)cc2)C[C@@H]2CC[C@H]1N2C(=O)NCCN1CCOCC1	n	n	n	n	n
COc1ccc(SCC2CN(C)CCC2c2ccc(F)cc2)cc1 (stereo not given)	n	n	n	n	n
CN(C)c1ccc(C(=O)N/N=C/C23CC[C@@H](O)CC2(O)CC[C@@H]2[C@@H]3CCC3(C)C(C4=CC(=O)OC4)CCC23O)cc1 (stereo not given in full)	n	n	x	105	-52
O=Cc1cn(Cc2ccccc2F)c2ccccc12	n	n	n	n	n
CC12CC[C@H]3[C@@H](CCC4(O)C[C@H](O)CCC34/C=N/NC(=O)c3ccc(O)cc3)C1(O)CCC2C1=CC(=O)OC1 (stereo not given in full)	n	n	x	n	n
CCCCn1nnnc1C(C1CC1)N1CCC(n2c(=O)[nH]c3ccccc32)CC1 (stereo not given)	n	n	n	n	n
CCC(c1nnnn1Cc1ccccc1)N1CCC(n2c(=O)[nH]c3ccccc32)CC1 (stereo not given)	n	99	n	75	-71
Cc1[nH]nc2ccc(-c3cncc(OC[C@@H](N)Cc4c[nH]c5ccccc45)c3)cc12	75	85	96	100	-87
NC(Cc1ccccc1)c1csc(Nc2ccccn2)n1 (stereo not given)	n	n	n	n	n
Cc1ccc(C)c(NP(=O)(Oc2ccccc2)Oc2ccccc2)c1	n	97	n	63	-67	Peg3 prom inh-2=67
O=c1[nH]c2ccccc2n1C1CCN(C(c2ccnc3ccccc23)c2nnnn2-c2ccc3c(c2)OCCO3)CC1 (stereo not given)	n	77	n	62	-70
Cc1cccc(N=C2c3cc([N+](=O)[O-])ccc3-c3c2cc([N+](=O)[O-])cc3[N+](=O)[O-])c1	n	n	n	86	n
Cn1c(O)c(/C=C2\N=c3ccccc3=C2CCNC(=S)NC2CC2)c(=O)n(C)c1=O	n	n	n	n	n
COc1ccc(C(=O)N/N=C/C23CC[C@@H](O)CC2(O)CC[C@@H]2[C@@H]3CCC3(C)C(C4=CC(=O)OC4)CCC23O)cc1 (stereo not given in full)	n	n	n	66	n
Cc1[nH]c2ccc(OC(F)(F)F)cc2c1CCNCc1cccc([N+](=O)[O-])c1	n	n	n	82	n	Peg3 prom inh-2=58
CN(C)c1ccc(/C=C/C=C/c2sc3ccccc3[n+]2C)cc1	n	n	x	n	n
O=[N+]([O-])c1cc(F)c(N2CCCCCC2)cc1N1CCNCC1	n	n	n	99	n	Peg3 prom inh-2=97
COc1cc2c(cc1OC)[C@@H]1C(=O)c3ccc4c(c3O[C@@H]1CO2)C[C@H](C(C)C)O4	n	n	n	n	n
Cc1ccc(OC(=O)N(C)C[C@@H]2OCc3cnnn3CCCC(=O)N([C@@H](C)CO)C[C@H]2C)cc1	n	n	n	n	n
Cc1[nH]c2ccc(OC(F)(F)F)cc2c1CCNCc1ccc(Cl)cc1	n	n	n	111	n
CCCCn1nnnc1C(CCSC)N1CCC(n2c(=O)[nH]c3ccccc32)CC1 (stereo not given)	n	n	n	52	n	Peg3 prom inh-2=68
CCOC(=O)C1CCCN(c2ccc([N+](=O)[O-])c3nonc23)C1 (stereo not given)	n	n	n	n	n
COc1ccc(CCNCc2ccsc2)cc1OC	n	n	n	n	n
